JMJD2C inh: human JMJD2C demethylase inhibition | Q9H3R0 | GST-JMJD2C(1-420) H3K9me3 demethylation, DELFIA europium | inhibition, % at 2.35 µM | actives 0.069% (n = 330,000) | AID 2099;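 active means more than half of a compound's replicate wells show inhibition beyond 50%, single wells judged on their own value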;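 further: signal counts dimethyl H3K9 product captured on neutravidin plate; 0% = median of DMSO wells and 100% = 0.3 times that DMSO median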
KLK7 zymogen act: activates the human kallikrein-7 zymogen; P49862; AID 652039; purified proKLK7, EDANS-DABCYL substrate fluorescence; 100% is mature enzyme control, 0% vehicle; activation, % at 7 µM; actives 0.9% (n = 370,000);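 active means activation above the mean of all tested compounds plus 3 SD, computed per campaign excluding outliers beyond control limits, cut at about 13% in these data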
Rev-erbA mod: modulates human Rev-erb alpha binding to DNA; P20393; activity, % at 10 µM; Rev-erbα–FITC-DNA binding, fluorescence polarization, 90 min; actives 0.79% (n = 370,000); AID 1259318;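 active means activity above about 14%, limit read from the data; passing the limit was not always enough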;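 further: 0% = DMSO wells with 35 nM protein and 100% = DMSO wells with 750 nM protein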
PP5 inh: inhibitors of human protein phosphatase 5 (PP5); purified PP5c, OMFP substrate fluorescence; P53041; inhibition, % at 6.7 µM; actives 0.18% (n = 320,000); AID 1987;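 active means inhibition above the campaign's mean inhibition across all tested compounds plus 3 SD, cut at about 9.5% in these data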;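 further: 0% = DMSO only and 100% = 100 µM cantharidin control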
Target sequence (P53041 whole entry, looked up): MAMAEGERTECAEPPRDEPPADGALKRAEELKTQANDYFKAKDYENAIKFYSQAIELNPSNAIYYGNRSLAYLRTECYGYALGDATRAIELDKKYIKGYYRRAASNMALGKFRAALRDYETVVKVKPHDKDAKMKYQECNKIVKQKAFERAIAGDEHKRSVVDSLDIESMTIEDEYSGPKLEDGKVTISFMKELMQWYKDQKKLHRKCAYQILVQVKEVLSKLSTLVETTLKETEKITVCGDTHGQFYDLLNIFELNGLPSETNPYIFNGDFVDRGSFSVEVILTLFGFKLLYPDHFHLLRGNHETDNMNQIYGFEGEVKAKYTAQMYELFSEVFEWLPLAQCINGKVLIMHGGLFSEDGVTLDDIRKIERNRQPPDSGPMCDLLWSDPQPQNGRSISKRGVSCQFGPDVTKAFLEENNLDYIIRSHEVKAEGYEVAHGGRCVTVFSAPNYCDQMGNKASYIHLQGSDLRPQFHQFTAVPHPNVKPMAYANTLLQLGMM
PP1 counter: counter-screen for PP5 inhibitors: inhibitors of human PP1-alpha. P62136. purified PP1alpha, OMFP fluorescence. inhibition, % at 6.7 µM. actives 0.9% (n = 320,000). AID 2235;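 active means inhibition above the mean inhibition of all tested compounds plus 3 SD, computed separately for each screening campaign, cut at about 15% in these data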
PG9 Ab binder: binds the HIV-1 gp120 antibody PG9; TR-FRET gp120-PG9 antibody binding; inhibition, % at 6.7 µM; actives 0.43% (n = 360,000); in the data active means inhibition above about 8.5%
PP1 confirm: human PP1 phosphatase inhibition, confirmation. shares compounds with PP1 counter. purified PP1alpha, OMFP substrate fluorescence. inhibition, % at 6.7 µM. actives 52% (n = 1,900). AID 2358;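 active means mean PP1 inhibition above a set limit taken from the earlier primary screen, cut at about 15% in these data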
PP5 counter: counter-screen for PP1 inhibitors: human PP5 phosphatase inhibition. shares compounds with PP1 counter. purified PP5c, OMFP fluorescence. inhibition, % at 6.7 µM. actives 4% (n = 1,900);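 active means mean PP5 inhibition over triplicate wells above about 9.5% taken from the earlier PP1 screen, limit read from the data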
An asterisk follows results filed as active; . = no result shown. Compounds with a hit are over-represented: about 2.8% of the library has one in this group of screens.

SMILES	JMJD2C inh	KLK7 zymogen act	Rev-erbA mod	PP5 inh	PP1 counter	PG9 Ab binder	PP1 confirm	PP5 counter
CCCCCCOc1ccc(/C(C)=N/NC2=NCCN2)cc1	-11.2	-0.9	2.0	2.9	20.5*	-0.9	-0.5	-3.0
COC(=O)C1CN(C2CC2)CCS(=O)(=O)N1Cc1cn(Cc2ccccc2)nn1 (stereo not drawn)	.	0.3	0.6	.	.	.	.	.
CCN1CCN(S(=O)(=O)c2ccc(Cl)c(C(=O)Nc3ccccc3N3CCCCC3)c2)CC1	-3.5	0.4	4.2	0.5	22.8*	0.2	-1.3	-0.7
Cc1cc(/C=N/n2cnnc2)c(C)n1-c1ccc(OCc2ccc(F)cc2)cc1	1.3	0.0	-4.6	2.3	19.1*	0.5	10.0	1.2
CCOc1cc(/C=N/Nc2cc(C)nc(-n3nc(C)cc3C)n2)ccc1O	20.6	-1.1	-13.1	2.0	22.5*	-0.6	22.1*	2.6
O=C(O)c1ccccc1N/N=C/c1cc(Br)cc(Br)c1O	-1.1	-0.2	4.1	1.0	22.8*	-1.2	10.6	-0.7
CC(C)C(=O)NC(c1cccs1)c1cc([N+](=O)[O-])c2cccnc2c1O (stereo not drawn)	12.8	.	.	1.0	25.9*	.	16.5*	7.8
CCCCN(C)S(=O)(=O)c1ccc2[nH]c(=O)oc2c1	.	0.2	-3.6	.	.	.	.	.
CCOC(=O)c1cnc(-n2[nH]c(C)c(Cc3ccccc3)c2=O)[nH]c1=O	-16.8	0.6	-2.0	0.1	27.5*	-1.8	14.7	-4.2
CCCCN1CC(COCc2ccccc2)Oc2cccc(NCc3cc(OC)c(OC)c(OC)c3)c2S1(=O)=O (stereo not drawn)	.	-4.4	0.4	.	.	0.0	.	.
Cc1ccc(-n2c(SCC(=O)Nc3ccc(S(=O)(=O)Nc4nccs4)cc3)nnc2-c2cccs2)cc1	.	-0.2	-2.5	.	.	.	.	.
O=C(/C=C/c1ccccc1)NCCc1ccccc1	-19.0	-0.4	-4.3	-0.2	35.3*	1.9	-1.1	-4.8
Cc1cccc(NC(=O)C(=O)NNC(=O)c2ccc(C(C)(C)C)cc2)c1	4.0	-0.6	-1.3	-2.5	21.3*	-1.2	9.8	-1.4
CC1CC(=O)C2=C(C1)Nc1ncnn1C2c1ccccc1 (stereo not drawn)	5.5	-0.2	2.5	-0.2	-0.8	-1.7	.	.
CC1Cc2ccccc2N1Cc1cc(=O)n2ccsc2n1 (stereo not drawn)	6.7	-6.0	-30.8	-3.6	21.9*	-1.0	19.3*	-1.5
C[C@H]1[C@H](N(C)C)CC[C@@]23CCCN2C(=O)CCC[C@@H]13	.	.	-5.9	.	.	.	.	.
NS(=O)(=O)c1ccc(CCNC(=O)c2cc(-c3ccc(Br)cc3)nc3ccccc23)cc1	-3.5	-0.6	16.7	4.0	-7.3	6.3	.	.
O=C1Nc2ccccc2N2CCCC12 (stereo not drawn)	47.5	.	.	0.4	21.5*	.	-4.5	49.2*
O=C(Nc1nnc(C2CC2)o1)c1ccc(S(=O)(=O)N2CCCc3ccccc32)cc1	-2.0	-0.6	1.3	2.0	33.4*	-1.4	31.5*	0.9
COc1ccc(-c2cc(C(=O)N3CCN(C(c4ccccc4)c4ccccc4)CC3)no2)cc1	8.3	.	1.6	0.4	4.1	.	.	.
COc1ccc(N2CCN(C(=O)CSc3ncnc4scc(-c5ccc(C)cc5)c34)CC2)cc1	2.2	-0.1	2.4	2.6	25.9*	-1.1	18.9*	0.9
Cc1nn(CC(=O)Nc2ccc(C(=O)N3CCCCC3)cc2)c(=O)c2ccccc12	-0.5	0.8	1.4	4.5	23.1*	1.1	-2.3	-0.4
C=CCOC(=O)N[C@@H](c1coc2ccccc2c1=O)[C@@H](C)/C=C/CC(=O)OC	.	0.6	-2.3	.	.	.	.	.
COc1cccc(NC(=O)Cn2nnc(C(=O)Nc3cc(Cl)ccc3OC)c2N)c1	6.3	0.3	2.1	0.5	18.1*	3.5	19.5*	-2.4
N#CCSc1nc2ccc(N3CCCCC3)cc2c(=O)n1Cc1ccccc1	2.3	-2.3	-4.3	3.7	23.1*	2.5	20.9*	-0.7
SMILES	JMJD2C inh	KLK7 zymogen act	Rev-erbA mod	PP5 inh	PP1 counter	PG9 Ab binder	PP1 confirm	PP5 counter
O=C(Nc1nnc(-c2ccccc2Cl)o1)c1nc2ccccc2s1	-0.1	2.5	6.4	-0.4	40.3*	-1.2	31.3*	-1.3
COc1ccc(-n2cccc2/C=C2\C(=N)N3N=C(c4ccco4)SC3=NC2=O)cc1	4.8	-0.3	-35.4	4.3	38.2*	-1.9	30.3*	-1.3
O=C(Nc1ccc2[nH]ccc2c1)c1cc(-c2ccc(Cl)cc2)nc2ccccc12	.	-4.1	1.3	.	.	.	.	.
CCC(C)N(C(=O)c1oc(=O)c2ccccc2c1-c1ccc(C)cc1)C(C)CC (stereo not drawn)	.	0.3	2.5	.	.	.	.	.
Cc1nc(SCC(=O)NCCc2ccccc2)c2c(=O)n(C)c(=O)n(C)c2n1	3.6	-0.3	4.8	0.2	-2.3	-0.3	.	.
Cc1ccc(-n2c(C)cc(C(=O)COC(=O)c3ccc[nH]c3=O)c2C)cc1	0.6	0.2	-4.9	0.0	11.9	1.2	.	.
COc1ccc(C(=O)NC2CCSc3ccccc32)cc1 (stereo not drawn)	-3.0	0.5	0.1	0.5	0.7	-2.3	.	.
COC(=O)C1=CN(Cc2ccc(F)cc2)C=C(C(=O)OC)C1c1ccc(O)c(OC)c1	-0.2	-0.3	12.6	.	.	-1.6	.	.
CCOC(=O)c1cnc2c(C)c(-c3ccccc3)[nH]n2c1=O	5.8	3.7	-8.4	0.0	48.5*	0.5	33.9*	-2.4
CCN(CC)CCOC(=O)c1ccc(N/C=C(/C#N)c2nc(-c3ccc(OC)cc3)cs2)cc1	-8.1	0.5	0.3	1.0	59.8*	-1.7	6.0	-1.4
CCNc1nc(NCC)nc(C(=O)NN)n1	-3.7	-0.1	5.4	0.8	23.9*	-1.1	4.2	0.3
C#CCn1c(=NC(=O)c2cc(Cl)sc2Cl)sc2cc(S(N)(=O)=O)ccc21	-6.7	-3.5	1.0	1.9	19.1*	-0.2	25.4*	-0.9
Cc1ccc(CN2CCCCC(NC(=O)Cc3cccs3)C2=O)cc1 (stereo not drawn)	.	-0.2	-2.9	.	.	.	.	.
NS(=O)(=O)c1ccc(CCNC(=O)c2ccc(C(=O)c3ccccc3)cc2)cc1	4.1	0.3	3.5	1.7	-3.4	-1.6	.	.
COC(=O)C1CN(Cc2ccc(C)cc2)CCS(=O)(=O)N1Cc1cn(Cc2ccc(F)cc2)nn1 (stereo not drawn)	.	0.1	-5.4	.	.	.	.	.
